Results from paper PMC6212790, “How bacterial xenogeneic silencer rok distinguishes foreign from self DNA in its resident genome”.
Over roughly 33,000 sequences, “e-score” has its median near -0.038; the highest 2% begin near 0.33. This is one part of a sample in which the highest values are shown more often than they occur.

These sequences were tested against T1, GST-Rok-C97-191 (Bacillus subtilis subsp. subtilis str. …, UniProt O34857 97-191) (assay: protein binding microarray; Rok is a gene silencer of Bacillus subtilis; high values mean tight binding). Details: protein: recombinant; tags: GST (pTH5325, pDEST15-Magic modified); dsDNA, one strand shown.
T1 sequence: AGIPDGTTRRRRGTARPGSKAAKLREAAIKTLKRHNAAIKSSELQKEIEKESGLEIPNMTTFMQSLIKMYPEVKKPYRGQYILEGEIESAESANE
Method in brief: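 Each has a 25-mer constant primer and a 35-mer variable part from a de Bruijn sequence of order 10, covering every non-palindromic 8-mer at least 32 times (palindromic 16). Preference for each 8-mer is given as a rank-based, unitless enrichment score (E-score). Its range runs from 0.5 (most favored) to −0.5 (most disfavored).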
With GAAAGCTC the binding signal was -0.157 E-score. ACTAATTC was tested, and the binding signal was 0.373 E-score. For ACGATGCT, the binding signal was 0.0784 E-score. AAGATGAG was tested, and the binding signal was 0.0366 E-score. Sequence ACTGCACC has a binding signal of 0.128 E-score. Work on CGGCACTC yielded a binding signal of -0.0669 E-score. CCGACTAG showed a binding signal of 0.0252 E-score. Sequence AATAGATA has a binding signal of 0.32 E-score. For ATGGAAAG, the binding signal was -0.0465 E-score. CACAAGAA showed a binding signal of -0.0545 E-score. CTATTTAA gave a binding signal of 0.14 E-score. CGATCGAA gave a binding signal of 0.239 E-score. For AATTAGAA, the binding signal was 0.202 E-score. ACTTTTGA showed a binding signal of 0.0573 E-score. Work on TAAGTACA yielded a binding signal of 0.35 E-score. Sequence CTAATTCC has a binding signal of 0.159 E-score. Work on CGGAGAAC yielded a binding signal of 0.0827 E-score. In the case of CAATCTAC, the binding signal is reported as 0.395 E-score. Sequence CTACAGTA has a binding signal of 0.235 E-score. ATGCGCGG showed a binding signal of -0.168 E-score. In the case of GATATCTA, the binding signal is reported as 0.349 E-score. For ATAAGATA, the binding signal was 0.372 E-score. AACTGGAC showed a binding signal of -0.0284 E-score. Work on ACGGAAAG yielded a binding signal of -0.117 E-score. TCATGGAA gave a binding signal of -0.0558 E-score. CCTAGATA showed a binding signal of 0.0777 E-score. ACGGTAGA showed a binding signal of 0.318 E-score. GTAATTGA gave a binding signal of 0.0917 E-score. Sequence AATATCTC has a binding signal of 0.28 E-score. Sequence AGCTAATA has a binding signal of 0.366 E-score. Sequence GCGCAATA has a binding signal of 0.0439 E-score. In the case of CAAAATAG, the binding signal is reported as 0.333 E-score. Work on AAAATGCA yielded a binding signal of 0.153 E-score. AAGTACTT gave a binding signal of 0.325 E-score. ATTACTAC showed a binding signal of 0.407 E-score. In the case of ATTAATTA, the binding signal is reported as 0.391 E-score. AACCGCGA showed a binding signal of -0.00712 E-score. Work on GATTATAC yielded a binding signal of 0.238 E-score. GGTAGAAC was tested, and the binding signal was 0.4 E-score. For ACCACAGA, the binding signal was 0.0469 E-score. Work on AAAATATA yielded a binding signal of 0.399 E-score. In the case of GGTAGTAC, the binding signal is reported as 0.268 E-score. Work on CAAGACTA yielded a binding signal of 0.186 E-score. ATCTATCG showed a binding signal of 0.313 E-score. Sequence TCCATTCA has a binding signal of -0.131 E-score. Work on AACATCCT yielded a binding signal of 0.0847 E-score. ACAAGTCT was tested, and the binding signal was -0.182 E-score. CTAAACGA gave a binding signal of -0.0375 E-score. For GGCAAAGA, the binding signal was -0.188 E-score. AATATAGC gave a binding signal of 0.349 E-score. For ATATTCTA, the binding signal was 0.408 E-score. Sequence TGTAGAAA has a binding signal of 0.35 E-score. CGGTAGTA showed a binding signal of 0.391 E-score. Work on AGTATCTC yielded a binding signal of 0.185 E-score. Sequence CTATAAAC has a binding signal of 0.291 E-score. With CTTCAGAC the binding signal was -0.188 E-score. Work on ACTAAAAC yielded a binding signal of 0.26 E-score. Work on CATGGTAG yielded a binding signal of 0.188 E-score. Sequence CACATGTA has a binding signal of 0.162 E-score. For AATTTATG, the binding signal was 0.209 E-score. Work on GCAGCAAC yielded a binding signal of -0.161 E-score. Sequence CTAAGTCA has a binding signal of -0.0334 E-score. ACTACATC was tested, and the binding signal was 0.334 E-score. Sequence AAACTACA has a binding signal of 0.387 E-score. For AAGTATGA, the binding signal was 0.179 E-score. With AAAAAATG the binding signal was -0.032 E-score. TACATGTA gave a binding signal of 0.417 E-score. Work on GACTACTC yielded a binding signal of 0.127 E-score. With ATGTAATA the binding signal was 0.32 E-score. AATGACAT gave a binding signal of 0.115 E-score. With CTACTTCA the binding signal was 0.207 E-score. Work on CTCGCAAA yielded a binding signal of 0.0435 E-score. AATTATAG showed a binding signal of 0.303 E-score. Work on CAAAAGGG yielded a binding signal of -0.177 E-score. With GGATAGTA the binding signal was 0.142 E-score. CGTAGTAA gave a binding signal of 0.205 E-score. Work on AAATACTC yielded a binding signal of 0.205 E-score. With TTCCTCAA the binding signal was 0.041 E-score. In the case of GTTCTACA, the binding signal is reported as 0.247 E-score. For ACCAGGAC, the binding signal was -0.0513 E-score. CACTACCC gave a binding signal of -0.0292 E-score. Sequence CCCGGTAG has a binding signal of -0.134 E-score. With ATATATCC the binding signal was 0.268 E-score. GAACGGGA was tested, and the binding signal was -0.108 E-score. AGTACTAG gave a binding signal of 0.334 E-score. CTGACATC showed a binding signal of -0.162 E-score. GTAATACA was tested, and the binding signal was 0.258 E-score. With ATAGTATG the binding signal was 0.316 E-score. Sequence CCTGTATA has a binding signal of 0.157 E-score. Work on ACATCAAA yielded a binding signal of 0.02 E-score. In the case of CGTCCCAA, the binding signal is reported as -0.181 E-score. For GCTCGTCA, the binding signal was -0.151 E-score. ACTAGTTA showed a binding signal of 0.448 E-score. For AAGGAGCG, the binding signal was -0.2 E-score. For TACTACAA, the binding signal was 0.303 E-score. In the case of GCGGGAGA, the binding signal is reported as -0.111 E-score. ACAAGCAC showed a binding signal of 0.019 E-score. AAAATTAT was tested, and the binding signal was 0.239 E-score. With ATATTGTA the binding signal was 0.363 E-score. With TAAATCGA the binding signal was 0.0722 E-score. AATATTGT was tested, and the binding signal was 0.372 E-score. ATGCCCAC gave a binding signal of -0.129 E-score. With ATAATTAT the binding signal was 0.137 E-score. ATATGTTA showed a binding signal of 0.331 E-score. Work on AGTGTACA yielded a binding signal of 0.141 E-score. CATCTATC was tested, and the binding signal was 0.201 E-score. AATTTACC gave a binding signal of 0.345 E-score. Work on AAAGCCAT yielded a binding signal of -0.088 E-score. ATTCGCCC was tested, and the binding signal was -0.192 E-score. Work on AAATAATA yielded a binding signal of 0.317 E-score. With CTATTGTC the binding signal was -0.0498 E-score. CACTACCG was tested, and the binding signal was 0.065 E-score. With AACTGAGC the binding signal was 0.0188 E-score. With CATAACGC the binding signal was 0.0154 E-score. For ATCTGTAG, the binding signal was 0.37 E-score. With GAAGCTGA the binding signal was 0.014 E-score. In the case of ATCTACCA, the binding signal is reported as 0.469 E-score. CTATAATC was tested, and the binding signal was 0.222 E-score. With CAATACTA the binding signal was 0.217 E-score. CCTAGTAG gave a binding signal of 0.25 E-score. Work on GACTACAC yielded a binding signal of -0.000838 E-score. With AGTCAAAG the binding signal was -0.141 E-score. Sequence CGCAAAGA has a binding signal of -0.193 E-score. TATTAATA gave a binding signal of 0.352 E-score. CGTATCAA gave a binding signal of 0.0404 E-score. CATACTAA gave a binding signal of 0.0976 E-score. AGGCCAAT showed a binding signal of -0.176 E-score. Work on AAGCTTGC yielded a binding signal of -0.0667 E-score. Work on GCTAGGCA yielded a binding signal of -0.0675 E-score. GTTATGCA gave a binding signal of 0.256 E-score. In the case of CGAGTCTA, the binding signal is reported as -0.0403 E-score. CTTCATTA was tested, and the binding signal was 0.0438 E-score. ACTACAAC gave a binding signal of 0.295 E-score. Sequence AAGGGTGC has a binding signal of -0.165 E-score. ATGCATAC showed a binding signal of 0.0643 E-score. Sequence ATGTATAC has a binding signal of 0.308 E-score. GATGTACA showed a binding signal of 0.29 E-score. GTGTTACA showed a binding signal of 0.168 E-score. With AAATATAC the binding signal was 0.401 E-score. CGCTATCA was tested, and the binding signal was 0.0552 E-score. With ATAGTTCC the binding signal was 0.143 E-score. ATACTGTA gave a binding signal of 0.334 E-score. Sequence CAAGGTGA has a binding signal of -0.134 E-score. ATCGAGGC showed a binding signal of -0.159 E-score. ATTATGAG showed a binding signal of -0.00845 E-score. In the case of TAACTAGA, the binding signal is reported as 0.247 E-score. AAGCAAGT was tested, and the binding signal was -0.0255 E-score. Work on ATACCATC yielded a binding signal of 0.0328 E-score. For AATAGCGC, the binding signal was 0.114 E-score. With CTATAATA the binding signal was 0.34 E-score. ATAGTAAG showed a binding signal of 0.278 E-score. Work on CTCGAAAC yielded a binding signal of 0.104 E-score. With CGCACTGC the binding signal was 0.0347 E-score. GAAGAGGA gave a binding signal of -0.151 E-score. AGCCGTTC was tested, and the binding signal was -0.05 E-score. For AACATGTA, the binding signal was 0.237 E-score. Work on CGCGATTA yielded a binding signal of 0.0183 E-score. AGTAGTTG gave a binding signal of 0.393 E-score. CCAAACGG showed a binding signal of -0.0693 E-score. Work on AATAGTTC yielded a binding signal of 0.343 E-score. CTCGGGAC showed a binding signal of -0.0122 E-score. For CAGGGCCA, the binding signal was -0.145 E-score. Sequence CCACATAC has a binding signal of 0.16 E-score. With GGACTATA the binding signal was 0.0884 E-score. For ATATAAAA, the binding signal was 0.338 E-score. With CATAGTTC the binding signal was 0.168 E-score. AGTTATAC showed a binding signal of 0.241 E-score. Work on TCACTACA yielded a binding signal of -0.0801 E-score. For GATTGTAC, the binding signal was 0.365 E-score. CACTACAA gave a binding signal of 0.173 E-score. Sequence ATATAGGG has a binding signal of -0.00212 E-score. ACGTGCCT showed a binding signal of -0.189 E-score. CTTAGTTA was tested, and the binding signal was 0.189 E-score.
